# Experimental data as given in PubChem BioAssay.
# Several values for one entry are separate records, joined by “and”; a condition that tells them apart may be missing. Equal entries are not always repeated. Results filed as inconclusive are left out. Activity calls are given as the source filed them.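 The calls were made as follows, unless noted: active = normalized viability below 100% at a tested concentration; inactive = the rest.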
# What was measured:
# [1] = ICB984 medulloblastoma cell growth inhibition, synergistic combos for chromothripsis tumors, cisplatin or BGB combos (AID 1671451; call rule not given here;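 also: cells exposed for 96 hours before readout; 0% = vehicle DMSO and 100% = killing by high DMSO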); conditions: ICB984 medulloblastoma cells, drug combinations, stronger effect = higher value
# [2] = LFS_MB_1R medulloblastoma cell growth inhibition, synergistic combos for chromothripsis tumors, cisplatin or BGB combos (AID 1671452; in the data active = inhibition above about 80%;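 also: cells exposed for 96 hours before readout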); conditions: LFS_MB_1R medulloblastoma cells, stronger effect = higher value
# [3] = HTB85 osteosarcoma cell growth inhibition, synergistic combos for chromothripsis tumors, BGB or cisplatin IC20 combos (AID 1671453; in the data active = inhibition above about 80%;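 also: cells exposed for 96 hours before readout; 0% = vehicle DMSO and 100% = high DMSO killing control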); conditions: HTB85 osteosarcoma cells, drug combinations, stronger effect = higher value
# [4] = CRL2098 osteosarcoma cell growth inhibition, synergistic combos for chromothripsis tumors, BGB or cisplatin IC20 combos (AID 1671454; in the data active = inhibition above about 80%;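 also: cells exposed for 96 h before readout; 0% = vehicle DMSO and 100% = killing by high DMSO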); conditions: CRL2098 osteosarcoma cells, drug combinations, stronger effect = higher value
# [5] = HD-MB03 medulloblastoma cell growth inhibition, synergistic combos for chromothripsis tumors, BGB or cisplatin IC20 combos (AID 1671455; in the data active = inhibition above about 83%;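 also: 0% = vehicle DMSO and 100% = high DMSO as cytotoxic control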); conditions: HD-MB03 medulloblastoma cells, stronger effect = higher value
# [6] = viability loss in pontine glioma line – cell-based, SU-DIPG-XXV, MIPE5.0, CellTiter-Glo, qHTS, dose response (AID 1347065; cut-off not given, nearly all actives have AC50 up to about 26 µM;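 also: cells exposed to compound for 48 hours before ATP readout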); conditions: CellTiter-Glo ATP luminescence
# [7] = JHH-DIPG-1 glioma cell viability, MIPE5.0 library, CellTiter-Glo luminescence, qHTS (AID 1347067; cut-off not given, nearly all actives have AC50 up to about 26 µM;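 also: cells exposed to compound for 48 hours before readout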); conditions: JHH-DIPG-1 glioma viability, CellTiter-Glo ATP luminescence
# [8] = SU-DIPG-XXV glioma cell viability, MIPE5.0 library, qHTS (AID 1347068; cut-off not given, nearly all actives have IC50 up to about 30 µM)
# [9] = sensitizers of A549 cells to miR-34 induction, primary screen, imaging, A549 dox-inducible miR-34, nuclei and caspase counts (AID 1347080;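 active = compounds whose cell count with miR-34 switched on is under 0.7 times the count with it off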); conditions: A549 miR-34 inducible, Hoechst nuclei count, 48 h
# [10] = modifiers of HSF1 nuclear foci, imaging, Selleck Cancer Library (AID 1347162; in the data active = plate-normalised HSF1 focus index below about 0.46); conditions: human cells, at 10 µM; SSMD: measured here: HSF1 foci SSMD mean; cell count: measured here: cell number; plate-normalised HSF1 focus index: stronger effect = lower value
# [11] = survival rescue of mitochondrial mutant cells in low glucose, primary screen, MELAS cybrids, Rieske KO mouse fibroblasts, CellTiter-Glo (AID 1508586;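 active = mean z-score across replicates of 1.96 or higher in either the MELAS or the Rieske mutant cell line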;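 also: z relative to plate mean and SD of compound and empty wells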)
# [12] = ovarian cancer cell viability with rucaparib, profiling panel, oncology-focused library, rucaparib conditional (AID 1508598); conditions: patient-derived ovarian cancer cells, CellTiter-Glo viability, 144 h, stronger effect = lower value
# [13] = molecular target: NAD(+) hydrolase SARM1 (Homo sapiens) (UniProt Q6SZW1); test: SARM1 TIR NADase inhibitors, cell lysate, NAD-Glo luminescence (AID 1508614;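 active = compound whose remaining NAD level is above about 45 nM, limit read from the data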;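 also: higher remaining NAD means stronger inhibition of SARM1 NADase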); conditions: SAM-TIR HEK293T lysate NADase, at 1 µM, stronger effect = higher value
# Chain of NAD(+) hydrolase SARM1 (Homo sapiens) (Q6SZW1 whole entry, looked up): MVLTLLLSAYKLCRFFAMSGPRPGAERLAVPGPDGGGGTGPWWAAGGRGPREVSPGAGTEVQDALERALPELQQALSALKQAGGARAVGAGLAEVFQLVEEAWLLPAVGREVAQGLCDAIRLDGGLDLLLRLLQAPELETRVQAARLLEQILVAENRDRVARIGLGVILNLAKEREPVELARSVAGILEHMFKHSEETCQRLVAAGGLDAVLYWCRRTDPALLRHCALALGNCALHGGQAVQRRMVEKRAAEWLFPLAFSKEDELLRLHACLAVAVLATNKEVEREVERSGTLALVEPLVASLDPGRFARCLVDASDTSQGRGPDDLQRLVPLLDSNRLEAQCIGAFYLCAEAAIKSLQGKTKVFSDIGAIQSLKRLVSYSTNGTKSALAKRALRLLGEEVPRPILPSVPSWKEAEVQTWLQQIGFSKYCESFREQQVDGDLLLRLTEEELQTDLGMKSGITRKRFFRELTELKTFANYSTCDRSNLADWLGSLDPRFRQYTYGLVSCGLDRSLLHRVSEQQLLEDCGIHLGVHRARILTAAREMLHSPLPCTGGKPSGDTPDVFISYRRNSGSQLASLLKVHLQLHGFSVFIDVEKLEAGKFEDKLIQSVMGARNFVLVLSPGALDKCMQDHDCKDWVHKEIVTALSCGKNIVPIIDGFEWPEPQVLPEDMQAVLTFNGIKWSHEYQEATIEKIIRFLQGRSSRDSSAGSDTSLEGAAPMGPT
# [14] = SU-DIPG-VI glioma cell viability, MIPE4.0 library, CellTiter-Glo luminescence, qHTS (AID 1347066; cut-off not given, nearly all actives have AC50 up to about 30 µM;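 also: cells exposed to compound for 48 hours before readout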); conditions: CellTiter-Glo ATP luminescence
# [15] = molecular target: Mitogen-activated protein kinase 7 (Homo sapiens) (UniProt Q13164); test: ERK5 transactivation activators in reporter cells, primary screen, cell-based, HTS (AID 1508626;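 active = luciferase signal above three times the same-plate solvent-only control wells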;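 also: luciferase driven by Gal4-ERK5 fusion binding five Gal4 sites before minimal TATA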); conditions: HeLa Gal4-ERK5 transactivation, 18 h, at 5 µM, stronger effect = higher value
# Chain of Mitogen-activated protein kinase 7 (Homo sapiens) (Q13164 whole entry, looked up, the tested form may be a part): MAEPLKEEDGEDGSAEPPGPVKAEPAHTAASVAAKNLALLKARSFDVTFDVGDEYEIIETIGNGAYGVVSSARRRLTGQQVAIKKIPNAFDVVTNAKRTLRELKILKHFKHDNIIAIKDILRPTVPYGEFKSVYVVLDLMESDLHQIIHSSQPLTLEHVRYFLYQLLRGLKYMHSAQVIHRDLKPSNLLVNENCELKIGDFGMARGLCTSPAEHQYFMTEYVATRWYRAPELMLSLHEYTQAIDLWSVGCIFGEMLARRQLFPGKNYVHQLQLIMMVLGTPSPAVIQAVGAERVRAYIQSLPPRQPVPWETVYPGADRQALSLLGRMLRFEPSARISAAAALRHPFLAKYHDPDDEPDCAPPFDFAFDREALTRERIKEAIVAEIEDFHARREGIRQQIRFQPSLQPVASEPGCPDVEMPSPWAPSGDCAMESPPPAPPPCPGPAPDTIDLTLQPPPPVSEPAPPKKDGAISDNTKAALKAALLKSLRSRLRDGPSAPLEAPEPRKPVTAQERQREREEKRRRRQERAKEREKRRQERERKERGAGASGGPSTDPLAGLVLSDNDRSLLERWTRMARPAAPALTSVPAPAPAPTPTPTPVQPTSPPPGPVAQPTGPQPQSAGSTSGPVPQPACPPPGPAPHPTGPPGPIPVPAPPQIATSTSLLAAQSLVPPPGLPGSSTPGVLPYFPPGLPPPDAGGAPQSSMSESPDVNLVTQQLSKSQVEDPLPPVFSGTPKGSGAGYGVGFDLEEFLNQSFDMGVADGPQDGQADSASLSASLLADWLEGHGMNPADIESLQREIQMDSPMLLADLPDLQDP
# [16] = stronger effect = lower value, cell number ratio, induced over uninduced
# [17] = measured here: relative caspase fold change +Dox/-Dox
# [18] = measured here: total cells with miR-34 induction, stronger effect = lower value
# [19] = measured here: total cells without miR-34 induction
# [20] = MELAS cybrid survival, CellTiter-Glo 48 h, stronger effect = higher value
# [21] = Rieske KO mouse fibroblast survival, CellTiter-Glo 72 h
compound,measurement,setting,value
O=NN(CCCl)C(=O)NC1CCCCC1,inhibition,"[1]; BGB IC40 combo, at 0.05 µM",-15.4% and -60.7%
same,inhibition,[1]; at 0.5 µM,-38.4% (inactive) and -29.6% (inactive)
same,inhibition,"[1]; cisplatin combo, at 0.05 µM",-18.7% and -67%
same,inhibition,"[1]; cisplatin combo, at 0.5 µM",-33.8% and -42.1%
same,inhibition,"[1]; cisplatin combo, at 5 µM",-56.7% and -19.2%
same,inhibition,"[1]; measured here: 5 uM single agent, at 5 µM",-34.3% and -15.2%
same,inhibition,[2]; at 0.5 µM,-15.1% (inactive) and -17.6% (inactive)
same,inhibition,"[2]; measured here: combination with BGB IC40, at 0.05 µM",-47.7% and -29.7%
same,inhibition,"[2]; measured here: combination with cisplatin, at 0.5 µM",-17.2% and -26.3%
same,inhibition,"[2]; measured here: combination with cisplatin, at 5 µM",-19.8% and 0.28%
same,inhibition,[3]; at 0.5 µM,-14.3% (inactive) and -7.5% (inactive)
same,inhibition,"[3]; measured here: with BGB IC20, at 0.5 µM",-27% and -24%
same,inhibition,"[3]; measured here: with BGB IC20, at 5 µM",-2.92% and -20.1%
same,inhibition,"[3]; measured here: with cisplatin IC20, at 0.5 µM",-13.8% and 2.41%
same,inhibition,"[3]; measured here: with cisplatin IC20, at 5 µM",-45.5% and 7.57%
same,inhibition,"[3]; single agent, at 5 µM",-16.4% and -4.13%
same,inhibition,[4]; at 0.5 µM,-30.9% (inactive) and -17.1% (inactive)
same,inhibition,"[4]; measured here: combination with BGB at IC20, at 0.5 µM",-24.6% and 7.17%
same,inhibition,"[4]; measured here: combination with cisplatin at IC20, at 0.5 µM",-72.6% and -17.3%
same,inhibition,[5]; at 0.5 µM,-11.2% (inactive) and -8.17% (inactive)
same,inhibition,"[5]; measured here: combo with BGB at IC20, at 0.5 µM",-11.5% and -2.92%
same,inhibition,"[5]; measured here: combo with cisplatin at IC20, at 0.5 µM",-6.91% and -12.4%
COc1cc2c(N3CCN(C(=O)Nc4ccc(OC(C)C)cc4)CC3)ncnc2cc1OCCCN1CCCCC1,outcome,[6],inactive
same,outcome,[7],inactive
same,outcome,[8],inactive
same,fold change,[9]; [16],0.882 (inactive) and 0.979 (inactive)
same,fold change,[9]; [17],1.09 and 0.885
same,cell count,[9]; [18],7400 and 5330
same,cell count,[9]; [19],8380 and 5450
same,SSMD,[10],0.871
same,cell count,[10],7020
same,plate-normalised HSF1 focus index,[10],1.05 (inactive)
same,z-score,[11]; [20],-0.531 (inactive)
same,z-score,[11]; [21],0.343
same,viability,"[12]; at 0.000305 µM, OCI-C5x cells, with rucaparib 10 µM, 100% = cells with rucaparib alone",113% (inactive)
same,viability,"[12]; at 0.000305 µM, OCI-C5x cells, without rucaparib",103% (inactive)
same,viability,"[12]; at 0.000305 µM, OCI-P5x cells, with rucaparib 20 µM, 100% = cells with rucaparib alone",86.7% (active)
same,viability,"[12]; at 0.000305 µM, OCI-P5x cells, without rucaparib",88.3% (active)
same,viability,"[12]; at 0.00122 µM, OCI-C5x cells, with rucaparib 10 µM, 100% = cells with rucaparib alone",104% (inactive)
same,viability,"[12]; at 0.00122 µM, OCI-C5x cells, without rucaparib",105% (inactive)
same,viability,"[12]; at 0.00122 µM, OCI-P5x cells, with rucaparib 20 µM, 100% = cells with rucaparib alone",97% (active)
same,viability,"[12]; at 0.00122 µM, OCI-P5x cells, without rucaparib",88.4% (active)
same,viability,"[12]; at 0.00488 µM, OCI-C5x cells, with rucaparib 10 µM, 100% = cells with rucaparib alone",112% (inactive)
same,viability,"[12]; at 0.00488 µM, OCI-C5x cells, without rucaparib",97.5% (active)
same,viability,"[12]; at 0.00488 µM, OCI-P5x cells, with rucaparib 20 µM, 100% = cells with rucaparib alone",114% (inactive)
same,viability,"[12]; at 0.00488 µM, OCI-P5x cells, without rucaparib",96.8% (active)
same,viability,"[12]; at 0.0195 µM, OCI-C5x cells, with rucaparib 10 µM, 100% = cells with rucaparib alone",109% (inactive)
same,viability,"[12]; at 0.0195 µM, OCI-C5x cells, without rucaparib",98.4% (active)
same,viability,"[12]; at 0.0195 µM, OCI-P5x cells, with rucaparib 20 µM, 100% = cells with rucaparib alone",130% (inactive)
same,viability,"[12]; at 0.0195 µM, OCI-P5x cells, without rucaparib",92.4% (active)
same,viability,"[12]; at 0.0781 µM, OCI-C5x cells, with rucaparib 10 µM, 100% = cells with rucaparib alone",113% (inactive)
same,viability,"[12]; at 0.0781 µM, OCI-C5x cells, without rucaparib",105% (inactive)
same,viability,"[12]; at 0.0781 µM, OCI-P5x cells, with rucaparib 20 µM, 100% = cells with rucaparib alone",115% (inactive)
same,viability,"[12]; at 0.0781 µM, OCI-P5x cells, without rucaparib",94.2% (active)
same,viability,"[12]; at 0.313 µM, OCI-C5x cells, with rucaparib 10 µM, 100% = cells with rucaparib alone",119% (inactive)
same,viability,"[12]; at 0.313 µM, OCI-C5x cells, without rucaparib",113% (inactive)
same,viability,"[12]; at 0.313 µM, OCI-P5x cells, with rucaparib 20 µM, 100% = cells with rucaparib alone",146% (inactive)
same,viability,"[12]; at 0.313 µM, OCI-P5x cells, without rucaparib",90.4% (active)
same,viability,"[12]; at 1.25 µM, OCI-C5x cells, with rucaparib 10 µM, 100% = cells with rucaparib alone",123% (inactive)
same,viability,"[12]; at 1.25 µM, OCI-C5x cells, without rucaparib",117% (inactive)
same,viability,"[12]; at 1.25 µM, OCI-P5x cells, with rucaparib 20 µM, 100% = cells with rucaparib alone",105% (inactive)
same,viability,"[12]; at 1.25 µM, OCI-P5x cells, without rucaparib",90% (active)
same,viability,"[12]; at 5 µM, OCI-C5x cells, with rucaparib 10 µM, 100% = cells with rucaparib alone",158% (inactive)
same,viability,"[12]; at 5 µM, OCI-C5x cells, without rucaparib",138% (inactive)
same,viability,"[12]; at 5 µM, OCI-P5x cells, with rucaparib 20 µM, 100% = cells with rucaparib alone",115% (inactive)
same,viability,"[12]; at 5 µM, OCI-P5x cells, without rucaparib",86.2% (active)
same,remaining NAD,[13],10 nM (inactive)
COc1ccc2cc3[n+](cc2c1OC)CCc1cc2c(cc1-3)OCO2,AC50,[6],18.6 µM (active)
same,AC50,[14],23.5 µM (active)
same,AC50,[7],18.6 µM (active)
same,fold change,[9]; [16],0.92 (inactive) and 0.934 (inactive)
same,fold change,[9]; [17],1.68 and 1.22
same,cell count,[9]; [18],5700 and 4440
same,cell count,[9]; [19],6200 and 4750
same,z-score,[11]; [20],0.0209 (inactive)
same,z-score,[11]; [21],0.259
same,luciferase signal,[15],64 AU (inactive)
